Where “and” joins values, the source holds several entries; their conditions need not be identical. Identical values can stand only once. A structure can be active in one record and inactive in another. Calls of active or inactive are those of the source. How the source made its calls: active means hit-call score of the fitted dose curve at least 0.9, where 1 is the maximum; inactive means score below 0.9.
Tests used:
[1] = molecular target: Nuclear respiratory factor 1 (Homo sapiens) (UniProt Q16656); test: ATG_NRF1_CIS: Attagene CIS-FACTORIAL HepG2 Assay for human Nuclear Respiratory Factor 1 (NRF1) Orphan Gene (AID 2282987); conditions: HepG2 NRF1 cis-element reporter, Attagene multiplex; actives raise or lower the signal
Sequence of Nuclear respiratory factor 1 (Homo sapiens) (Q16656 whole entry, looked up): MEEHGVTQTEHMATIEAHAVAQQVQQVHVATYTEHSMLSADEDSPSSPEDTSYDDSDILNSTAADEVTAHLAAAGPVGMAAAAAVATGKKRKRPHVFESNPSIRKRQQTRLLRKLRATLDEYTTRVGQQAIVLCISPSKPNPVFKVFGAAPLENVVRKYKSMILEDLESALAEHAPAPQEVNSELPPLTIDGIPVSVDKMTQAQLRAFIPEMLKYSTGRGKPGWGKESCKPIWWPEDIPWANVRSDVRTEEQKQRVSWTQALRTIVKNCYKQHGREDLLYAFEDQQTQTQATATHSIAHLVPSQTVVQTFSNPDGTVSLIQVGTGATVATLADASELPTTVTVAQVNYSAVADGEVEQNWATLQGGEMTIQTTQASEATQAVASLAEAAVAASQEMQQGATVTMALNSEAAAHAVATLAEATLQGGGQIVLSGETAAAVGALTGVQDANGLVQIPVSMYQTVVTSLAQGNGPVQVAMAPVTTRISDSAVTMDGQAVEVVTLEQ
Outline: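 HepG2 cells transiently transfected with multiple cis-regulated reporter units, exposed 24 h. Reporter mRNAs measured by RT-PCR, fluorescent labelling, HpaI digestion and capillary electrophoresis; bidirectional fitting against DMSO.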

[2] = ATG_NFI_CIS: Attagene CIS-FACTORIAL HepG2 Assay for human Nuclear Factor I (NFI) (AID 2282989); conditions: HepG2 cis-regulatory reporter, NFI response element transcription; actives raise or lower the signal
Outline: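 Transient MRTU transfection of HepG2 → 24 h chemical dosing → total RNA, oligo(dT) RT → PCR, 6-FAM primer extension, HpaI cut → capillary electrophoresis. Endpoint fitted bidirectionally relative to DMSO.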

[3] = molecular target: Myc proto-oncogene protein (Homo sapiens) (UniProt P01106); test: ATG_Myc_CIS: Attagene CIS-FACTORIAL HepG2 Assay for human Myelocytomatosis (Myc) Proto-Oncogene Transcription Factor (AID 2282990); conditions: HepG2, Attagene cis-reporter transcription factor activity; actives raise or lower the signal
Sequence of Myc proto-oncogene protein (Homo sapiens) (P01106 whole entry, looked up): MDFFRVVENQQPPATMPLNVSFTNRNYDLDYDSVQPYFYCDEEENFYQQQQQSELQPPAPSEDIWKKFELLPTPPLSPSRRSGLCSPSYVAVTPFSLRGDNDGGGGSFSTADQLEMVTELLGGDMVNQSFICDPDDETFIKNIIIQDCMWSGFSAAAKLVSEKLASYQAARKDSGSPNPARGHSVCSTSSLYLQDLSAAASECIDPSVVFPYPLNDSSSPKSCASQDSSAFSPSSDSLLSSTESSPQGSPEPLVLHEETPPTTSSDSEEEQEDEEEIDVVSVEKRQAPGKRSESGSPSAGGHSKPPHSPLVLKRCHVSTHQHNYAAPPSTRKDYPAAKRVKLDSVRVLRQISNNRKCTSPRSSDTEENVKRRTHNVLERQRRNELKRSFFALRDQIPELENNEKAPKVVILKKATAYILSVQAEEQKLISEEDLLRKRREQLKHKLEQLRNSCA
Outline: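 DMSO-normalised, bidirectionally fitted reporter mRNA signal. HepG2 cells transfected with cis reporter constructs, treated 24 h; transcripts detected by RT-PCR, 6-FAM primer extension and CE.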

[4] = ATG_NRF2_ARE_CIS: Attagene CIS-FACTORIAL HepG2 Assay for human Nuclear Factor Erythroid 2 Related Factor 2 (NFR2) response to Antioxidant Response Elements (ARE) (AID 2282992); conditions: HepG2 Attagene ARE/NRF2 reporter, transcription factor activity; actives raise or lower the signal;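 on AC50: reporter mRNA level measured by RT-PCR and capillary electrophoresis fluorescence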
Outline: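 Cis-factorial assay: transfected HepG2 reporter library, 24 h dosing, mRNA readout via RT-PCR/CE; DMSO-referenced bidirectional analysis.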

[5] = ATG_Oct_MLP_CIS: Attagene CIS-FACTORIAL HepG2 Assay for human Octamer-Binding Transcription Factor (Oct) (AID 2282993); conditions: HepG2 Attagene cis-factorial Oct reporter, mRNA; actives raise or lower the signal
Outline: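 Transient MRTU transfection of HepG2 → 24 h compound treatment → RNA isolation, reverse transcription, PCR → 6-FAM primer extension, HpaI digest → capillary electrophoresis. Activity fitted both directions against DMSO.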

[6] = BSK_3C_TissueFactor: BioMAP Diversity Plus: 3C Assay for Tissue Factor Biomarker Activity (AID 2282997); conditions: BioMAP 3C HUVEC, tissue factor biomarker readout; actives raise or lower the signal
Outline: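 HUVEC were treated 24 h, then surface tissue factor measured by ELISA and fitted bidirectionally against DMSO. Parallel SRB total-protein staining assessed overt cytotoxicity at the same time point.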

[7] = BSK_3C_uPAR: BioMAP Diversity Plus: 3C Assay for Urokinase-type plasminogen activator receptor (uPAR) Biomarker Activity (AID 2282998); conditions: BioMAP 3C HUVEC, uPAR biomarker ELISA; actives raise or lower the signal
Outline: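 ELISA readout of uPAR on human vascular endothelium (umbilical vein primary cells), taken 24 h after chemical dosing. Increases and decreases are both fitted relative to DMSO vehicle.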

[8] = molecular target: Cellular tumor antigen p53 (Homo sapiens) (UniProt P04637); test: ATG_p53_CIS: Attagene CIS-FACTORIAL HepG2 Assay for human p53 Transcription Factor (AID 2282994); conditions: HepG2 p53 cis-element reporter, Attagene mRNA; actives raise or lower the signal
Sequence of Cellular tumor antigen p53 (Homo sapiens) (P04637 whole entry, looked up): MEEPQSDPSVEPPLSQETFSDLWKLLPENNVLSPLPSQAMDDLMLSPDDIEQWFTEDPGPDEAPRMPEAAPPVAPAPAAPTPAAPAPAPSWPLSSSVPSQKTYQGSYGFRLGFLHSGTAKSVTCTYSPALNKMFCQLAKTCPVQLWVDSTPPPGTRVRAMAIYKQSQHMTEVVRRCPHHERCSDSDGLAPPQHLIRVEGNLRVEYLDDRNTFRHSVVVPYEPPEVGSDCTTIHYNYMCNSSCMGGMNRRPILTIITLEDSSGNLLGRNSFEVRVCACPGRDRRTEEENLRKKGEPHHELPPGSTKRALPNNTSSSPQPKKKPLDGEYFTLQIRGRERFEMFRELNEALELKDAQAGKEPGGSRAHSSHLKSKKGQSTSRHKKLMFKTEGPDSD
Outline: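 Using HepG2 hepatoma cells carrying cis-acting multiplexed reporters, mRNA induction is detected after a 24 h exposure. Gain- and loss-of-signal responses are fitted relative to DMSO-treated cells.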

[9] = ATG_NF_kB_CIS: Attagene CIS-FACTORIAL HepG2 Assay for human Nuclear Factor Kappa B (NF-kB) (AID 2282991); conditions: HepG2 Attagene cis-factorial NF-kB reporter mRNA; actives raise or lower the signal
Outline: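 HepG2 cells transfected with cis-promoter-driven reporter units, so endogenous transcription factor activity is measured. Reporter mRNA quantified 24 h after dosing by RT-PCR and capillary electrophoresis, with bidirectional fitting against DMSO.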

| Structure (SMILES) | outcome [1] | outcome [2] | outcome [3] | outcome [4] | outcome [5] | outcome [6] | outcome [7] | AC50 [6] | AC50 [4] | outcome [8] | AC50 [7] | outcome [9] | AC50 [5] | AC50 [8] |
| --- | --- | --- | --- | --- | --- | --- | --- | --- | --- | --- | --- | --- | --- | --- |
| CCOC(=O)C(C)Oc1ccc(Oc2cnc3cc(Cl)ccc3n2)cc1 (configuration not stated) | inactive | inactive | inactive | inactive | inactive | inactive | inactive |  |  |  |  |  |  |  |
| S=C(S)NCCNC(=S)S.[Mn+2].[S-]C([S-])=NCCN=C([S-])[S-].[Zn+2] | inactive | inactive | inactive | inactive | inactive | inactive | inactive | 6.82 µM (active) [middle of 6 runs] |  |  |  |  |  |  |
| CC(=O)[C@H]1CC[C@H]2[C@@H]3CCC4=CC(=O)CC[C@]4(C)[C@H]3CC[C@]12C | inactive | inactive | inactive | inactive | inactive |  |  | 13.1 µM (active) | 33.4 µM (active) and 16.3 µM (active) | inactive | 5.32 µM (active) |  |  |  |
| CCN(CC)C(=O)c1cccc(C)c1 | inactive | inactive |  | inactive | inactive | inactive | inactive |  |  |  |  |  |  |  |
| CCOC(=O)NCCOc1ccc(Oc2ccccc2)cc1 | inactive | inactive |  |  |  | inactive |  |  | 13.1 µM (active) | inactive | 30.4 µM (active) | inactive | 14 µM (active) |  |
| N[C@@H](Cc1cc(I)c(Oc2ccc(O)c(I)c2)c(I)c1)C(=O)O | inactive | inactive |  |  | inactive | inactive | inactive |  |  | inactive |  |  |  | 25.2 µM (active) |
| CCOC(=O)C(C)Oc1ccc(Oc2nc3ccc(Cl)cc3o2)cc1 (configuration not stated) | inactive | inactive |  | inactive | inactive | inactive |  |  |  | inactive | 13 µM (active) | inactive |  |  |
| COC(=O)c1ccc(CNS(C)(=O)=O)cc1S(=O)(=O)NC(=O)Nc1nc(OC)cc(OC)n1 | inactive | inactive |  | inactive | inactive | inactive | inactive |  |  | inactive |  | inactive |  |  |
| COC(=O)c1cccc(C)c1S(=O)(=O)NC(=O)Nc1nc(OCC(F)(F)F)nc(N(C)C)n1 | inactive | inactive |  |  | inactive | inactive | inactive |  | 30.9 µM (active) | inactive |  | inactive |  |  |
| CC(C)(C)[C@@H](O)[C@@H](Cc1ccc(Cl)cc1)n1cncn1 | inactive | inactive |  |  |  | inactive | inactive |  | 13.4 µM (active) | inactive |  | inactive | 7.98 µM (active) |  |
| Oc1ccc(C(c2ccc(O)cc2)C(Cl)(Cl)Cl)cc1 | inactive | inactive |  | inactive | inactive |  |  | 36.4 µM (active) |  | inactive | 31.5 µM (active) |  |  |  |
| CCN(Cc1c(F)cccc1Cl)c1c([N+](=O)[O-])cc(C(F)(F)F)cc1[N+](=O)[O-] | inactive | inactive |  |  | inactive | inactive |  |  | 4.28 µM (active) | inactive | 12 µM (active) | inactive |  |  |
| OB(O)O | inactive | inactive |  | inactive | inactive | inactive | inactive |  |  | inactive |  |  |  |  |
| O=C(O)c1ccccc1 | inactive | inactive |  | inactive | inactive | inactive | inactive |  |  | inactive |  |  |  |  |
| CCCCCOC(=O)COc1cc(N2C(=O)C3=C(CCCC3)C2=O)c(F)cc1Cl | inactive | inactive |  |  | inactive | inactive | inactive |  | 20.7 µM (active) |  |  |  |  |  |
| CC(=O)S[C@@H]1CC2=CC(=O)CC[C@]2(C)[C@H]2CC[C@@]3(C)[C@@H](CC[C@@]34CCC(=O)O4)[C@H]12 | inactive | inactive |  | inactive | inactive |  |  | 16.1 µM (active) | 100 µM (active) | inactive | 27.8 µM (active) |  | 15 µM (active) | 27.6 µM (active) [middle of 4 runs] |
| CCCN(CCC)C(=O)SCC | inactive | inactive |  | inactive | inactive | inactive | inactive |  |  | inactive |  |  |  |  |

| Structure (SMILES) | outcome [1] | outcome [2] | outcome [3] | outcome [4] | outcome [5] | outcome [6] | outcome [7] | AC50 [6] | AC50 [4] | outcome [8] | AC50 [7] | outcome [9] | AC50 [5] | AC50 [8] |
| --- | --- | --- | --- | --- | --- | --- | --- | --- | --- | --- | --- | --- | --- | --- |
| COC(=O)c1c(Cl)nn(C)c1S(=O)(=O)NC(=O)Nc1nc(OC)cc(OC)n1 | inactive | inactive |  | inactive | inactive | inactive | inactive |  |  | inactive |  | inactive |  |  |
| CCCCC(CC)COC(=O)c1ccccc1C(=O)O (configuration not stated) | inactive | inactive |  |  | inactive | inactive | inactive |  | 21.9 µM (active) | inactive |  |  |  |  |
| COCCO | inactive | inactive |  | inactive | inactive | inactive | inactive |  |  | inactive |  |  |  |  |
| CCCOC(=O)NCCCN(C)C | inactive | inactive |  | inactive | inactive | inactive | inactive |  |  | inactive |  |  |  |  |
| COC(=O)c1ccccc1S(=O)(=O)NC(=O)Nc1nc(OC(F)F)cc(OC(F)F)n1 | inactive | inactive |  | inactive | inactive | inactive | inactive |  |  | inactive |  | inactive |  |  |
| CCOC(=O)c1ccc(O)cc1 | inactive | inactive |  | inactive | inactive | inactive | inactive |  |  | inactive |  |  | 100 µM (active) |  |
| S=C([S-])NCCNC(=S)[S-].[Mn+2] | inactive | inactive |  | inactive | inactive | inactive | inactive |  |  |  |  |  |  |  |
| CCSC(=O)N(CC(C)C)CC(C)C | inactive | inactive |  | inactive | inactive | inactive | inactive |  |  | inactive |  | inactive |  |  |
| CC1(C)C(C=C(Cl)Cl)C1C(=O)OCc1cccc(Oc2ccccc2)c1 (configuration not stated) | inactive | inactive |  |  | inactive | inactive | inactive |  | 6.5 µM (active) | inactive |  |  |  |  |
| C[C@]12CC[C@@H]3c4ccc(O)cc4C[C@@H](CCCCCCCCCS(=O)CCCC(F)(F)C(F)(F)F)[C@H]3[C@@H]1CC[C@@H]2O (some centres not stated) | inactive | inactive |  | inactive | inactive | inactive | inactive |  |  | inactive |  | inactive |  |  |
| CCCOC(=O)c1ccc(C(=O)OCCC)nc1 | inactive | inactive |  | inactive | inactive | inactive | inactive |  |  | inactive |  | inactive |  |  |
| CCCCCCC(C)OC(=O)COc1nc(F)c(Cl)c(N)c1Cl (configuration not stated) | inactive | inactive |  | inactive | inactive |  |  | 34.4 µM (active) |  | inactive | 37.8 µM (active) | inactive |  |  |
| C=CCOC(Cn1ccnc1)c1ccc(Cl)cc1Cl (configuration not stated) | inactive | inactive |  |  |  | inactive | inactive |  | 5.64 µM (active) | inactive |  |  | 3.55 µM (active) |  |
| CCOC(=O)COc1cc(-n2ncc(C(F)(F)F)c(C)c2=O)c(F)cc1Cl | inactive | inactive |  | inactive | inactive | inactive | inactive |  |  | inactive |  |  |  |  |
| C#CCOC(=O)[C@@H](C)Oc1ccc(Oc2ncc(Cl)cc2F)cc1 | inactive | inactive |  | inactive | inactive | inactive | inactive |  |  | inactive |  |  |  |  |
| CN(C)C(=O)Nc1ccc(Cl)c(Cl)c1 | inactive | inactive |  |  |  | inactive | inactive |  | 23.6 µM (active) and 13.1 µM (active) | inactive |  |  | 146 µM (active) and 30.3 µM (active) |  |

Reference: PubChem BioAssay (EPA / NIEHS)
